# Experimental data published in PubChem BioAssay (NCI).
# The panel holds about 83,000 compounds, 20% with a hit somewhere; the sample as a whole holds those more often.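 Assay: single dose, 48 h. Readout: percent growth (0 = no net growth; negative = cell death). Active: <10.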 A number with no mark means an inactive call. Calls of active or inactive are those of the source.
# Tests used:
# Assay in all cases: NCI-60 one-dose screen, 48 h (100 = growth as untreated, 0 = no growth, -100 = all killed)
# Details in all cases: 10 µM unless noted
# T-47D breast = system: T-47D breast
# BT-549 breast = system: BT-549 breast
# MDA-MB-435 melanoma = system: MDA-MB-435 melanoma
# SW-620 colon = system: SW-620 colon
# MCF7 breast = system: MCF7 breast
# HCT-116 colon = system: HCT-116 colon
# HCC-2998 colon = system: HCC-2998 colon
# KM12 colon = system: KM12 colon
Structure (SMILES),growth (T-47D breast),growth (BT-549 breast),growth (MDA-MB-435 melanoma),growth (SW-620 colon),growth (MCF7 breast),growth (HCT-116 colon),growth (HCC-2998 colon),growth (KM12 colon)
C=CC(=O)Nc1cccc(-c2nc(SC)nc(NCCN3CCOCC3)c2C#N)c1,93%,87.7%,87.1%,108%,72.6%,95.3%,115%,102%
CC(=O)OCCC/C(=C/c1cc2ccccc2c2ccccc12)[N+](=O)[O-],-66.7% (active),-50% (active),-36.2% (active),-88.2% (active),-87.8% (active),-100% (active),-99.5% (active),-99.2% (active)
CN(C)S(=O)(=O)c1ccc(S(=O)(=O)Nc2cccc(Cl)c2N2CCCCC2)cc1,67.4%,88.4%,92.3%,97.1%,84.1%,61.6%,94.5%,94.5%
COc1ccc(/C=C\c2cc(OC)c(OC)c(OC)c2)cc1OCC(=O)Nc1ccc2nc(C)sc2c1,6.4% (active),38%,-3.48% (active),38%,20.6%,23.4%,86.1%,19%
Cn1c(O)c(N=NC(=O)c2cc(-c3ccccc3)on2)c2ccccc21,101%,103%,95.3%,105%,77.5%,98.9%,102%,101%
CC(C)C[C@@H](NC(=O)[C@@H](Cc1ccccc1)NC(=O)c1cnccn1)B1Oc2ccc(C[C@H](NC(=O)[C@H](Cc3ccc4c(c3)OB([C@@H](CC(C)C)NC(=O)[C@@H](Cc3ccccc3)NC(=O)c3cnccn3)O4)NC(=O)[C@@H](N)CC3CCC4OB([C@@H](CC(C)C)NC(=O)[C@@H](CC5CCCCC5)NC(=O)C5CNCCN5)OC4C3)C(=O)NCCCC[C@@H]3NC(=O)[C@@H](Cc4ccccc4)NC(=O)[C@H](CC(=O)O)NC(=O)CNC(=O)[C@H](CCCNC(=N)N)NC3=O)cc2O1 (stereo partly drawn),-57.8% (active),-66.8% (active),-74.7% (active),-49.5% (active),-43.9% (active),-69.2% (active),-95.7% (active),-51.5% (active)
CCc1nnc(CNc2ccc(Cl)cc2)o1,93.9%,96.4%,101%,97.7%,91.3%,96.1%,97.6%,101%
O=C(Cc1ccc(/C=C/C(=O)c2ncc[nH]2)cc1)Nc1ccc(F)cc1,19.3%,22.4%,32.6%,4.06% (active),11.3%,26.8%,79.7%,8.05% (active)
CCOc1cc2c(cc1OCC)C(c1cc(OC)c(O)cc1Cl)NCC2 (stereo not drawn),85.4%,102%,77.5%,99.3%,93.5%,76.3%,63.2%,88.9%
N#Cc1c(-c2ccc(Cl)cc2)nc(NN=Cc2ccco2)nc1N1CCOCC1,23.2%,58.5%,79.4%,82.2%,26.2%,76.2%,74.8%,95%
Nc1n[nH]c2ccc([C@@H]3Nc4ccc5[nH]ncc5c4[C@H]4C5C=CC(C5)[C@@H]34)cc12 (stereo partly drawn),80%,3.98% (active),-28.1% (active),22.8%,17.8%,6.63% (active),14.3%,10.4%
COc1ccc(CCNc2nc(SC)nc(-c3cccc([N+](=O)[O-])c3)c2C#N)cc1OC,79.3%,42.2%,87.7%,92.9%,86.8%,82%,93.6%,99.1%
OC(c1cc2cc(Cl)c(Cl)cc2c2cc(C(F)(F)F)ccc12)C1CCCCN1 (stereo not drawn),-78.6% (active),76.4%,-73.9% (active),-74% (active),-87.3% (active),-87.3% (active),-80.9% (active),-91.1% (active)
CCOc1cc2ncc(C#N)c(Nc3ccc(OCc4cccc(F)c4)c(Cl)c3)c2cc1NC(=O)CC1CCSS1 (stereo not drawn),-0.0513% (active),44.6%,-26.4% (active),90.4%,2.9% (active),-24.7% (active),-25.1% (active),-67.6% (active)
Cc1cc2nc3[nH]c4ccccc4c3nc2cc1C,58.9%,92.4%,120%,73.3%,48.2%,46.1%,98.4%,77.9%
COc1cc(C(=O)/C=C/c2cccnc2Nc2ccc(Cl)cc2)cc(OC)c1OC,-67.3% (active),-19.1% (active),-58% (active),-71.5% (active),-54.4% (active),-55.7% (active),-84.3% (active),-86.8% (active)

Structure (SMILES),growth (T-47D breast),growth (BT-549 breast),growth (MDA-MB-435 melanoma),growth (SW-620 colon),growth (MCF7 breast),growth (HCT-116 colon),growth (HCC-2998 colon),growth (KM12 colon)
CCn1c(Cc2ccccc2Nc2c(Cl)cccc2Cl)nnc1SCC(=O)NN1C(=O)/C(=C/c2cc(OC)c(O)c(OC)c2)SC1=S,24.4%,50%,-46.5% (active),21.2%,16.9%,11.5%,56.9%,18%
Cc1nn(-c2ccc(F)cc2)c2ncnc(Nc3ccc(NC(=O)Nc4ccc(Cl)c(C(F)(F)F)c4)cc3)c12,2.53% (active),57.9%,40.1%,19.9%,12.8%,32.1%,22.2%,14.7%
Clc1ccc2nc3nc4ccc[nH]c4cc3c2c1,22%,97.7%,103%,102%,6.54% (active),96.9%,70.6%,63%
Cc1cc2c3ccccc3ccc2[n+]2ccccc12,4.64% (active),-2.46% (active),76.5%,33%,27.2%,43.5%,47%,25.9%
CCCCC(=O)OCC1OC(n2cnc3c(=S)nc[nH]c32)C(OC(=O)CCCC)C1OC(=O)CCCC (stereo not drawn),36.1%,43.9%,29.4%,23.5%,20.2%,27.3%,-0.586% (active),36.1%
COC(=O)[C@@H]1CCCN1C(=O)[C@@H]1CCCN1C(=O)[C@H](Cc1ccccc1)NC(=S)Nc1cc(C(F)(F)F)cc(C(F)(F)F)c1,92.3%,81.1%,86.5%,93%,67.1%,69%,93.3%,45.1%
Cc1cc(N2CCN(c3ccnc4cc(Cl)ccc34)CC2)nc(N2CCOCC2)n1,46.9%,86%,88.7%,101%,75.1%,70.3%,89%,85.6%
Cc1cc(N[C@@H]2CCC[C@H](Nc3ccnc4cc(Cl)ccc34)C2)nc(N2CCCCCC2)n1,-41.8% (active),-87.9% (active),-91.7% (active),-76.5% (active),-63.1% (active),-88.6% (active),-83.7% (active),-39% (active)
O=C1/C(=C/C(Cl)=C/c2ccccc2)SC(=S)N1CCc1ccc(O)cc1,-34.4% (active),11.6%,-30.7% (active),4.79% (active),26.4%,-62.3% (active),-68.1% (active),-31.6% (active)
O=C(COc1cccc(/C=C2\CSc3ccccc3C2=O)c1)Nc1nccs1,68.9%,-92.9% (active),20.8%,-74.1% (active),-0.12% (active),-21% (active),100%,-39.7% (active)
N#Cc1nnn(-c2ccc(S(N)(=O)=O)cc2)c1NCC(=O)c1ccccc1,95.4%,98%,91.8%,97.2%,93.3%,95%,112%,99.4%
COc1ccc2[nH]cc(-c3noc(C(=O)c4cn(C)c5ccc(F)cc45)n3)c2c1,83.8%,88.9%,102%,95.1%,58.8%,101%,101%,92.6%
C=CCSSc1ncnc2c1ncn2C1OC(CO)C(O)C1O (stereo not drawn),24.3%,54.8%,22.5%,53.8%,4.74% (active),22.4%,35.1%,37.1%
O=C1c2cc3c(cc2-c2c1c1ccc(F)cc1c(=O)n2C[C@H](O)[C@H](O)[C@H](O)CO)OCO3,-14.8% (active),-11.3% (active),-75.6% (active),1.12% (active),0.35% (active),9.02% (active),-50.2% (active),3.9% (active)
O=C(Cc1ccccc1Nc1c(Cl)cccc1Cl)NN1C(=O)/C(=C/c2ccc(Br)cc2)SC1=S,107%,105%,107%,98.5%,100%,103%,106%,107%
